Gal4-VP16 FLuc – Gal4-VP16 reporter inhibition counter-screen. AID 2546. Drosophila S2 Gal4-VP16 UAS-luciferase, luminescence, 20 h. Potency, µM (titrated, usually from 53.6 µM), for inactives: at the highest dose activity, negative = inhibition, actives largely listed as inhibitors. 310,000 compounds, 3.5% hits;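 also: Gal4-VP16 expression switched on by copper sulfate through the metallothionein promoter; potency is read from the fitted curve at half-maximal effect; nearly all actives have a fitted effect of over 50% in size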
TDP1 cell CPT – DT40-hTDP1 cell growth loss with CPT | chicken DT40 Tdp1-/-;hTDP1 cells + 20 nM CPT, ATP luminescence, 48 h | Potency, µM (highest dose often 46.2 µM), inactives show at the highest dose activity change, negative = growth inhibition, hits mostly inhibitors | 420,000 compounds, 12% hits | AID 686979; also: potency is read from the fitted curve at half-maximal effect; nearly all actives have a fitted effect of over 55% in size
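Cell growth measured by CellTiter-Glo luminescence after a minimum 48 h, 37 C compound exposure with 20 nM CPT in Tdp1-knockout DT40 cells stably expressing hTDP1, seeded 400/well; qHTS titration format.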
TDP1 cell noCPT – qHTS for Inhibitors of human tyrosyl-DNA phosphodiesterase 1 (TDP1): qHTS in cells in absence of CPT. DT40 Tdp1-/- hTDP1 cells, no CPT, ATP luminescence, 48 h. Potency, µM (highest dose often 46.2 µM), inactives show at the highest dose activity change, negative = growth inhibition, hits mostly inhibitors. AID 686978, 2013. 420,000 compounds, 15% hits; also: potency is read from the fitted curve at half-maximal effect; nearly all actives have a fitted effect of over 55% in size
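Luminescent ATP content (CellTiter-Glo) served as the growth readout. Knockout chicken DT40 cells expressing human TDP1 were exposed to compounds without camptothecin for a minimum 48 hr at 37 °C.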
IL1B secr inh – inhibitors of inflammasome signaling (IL-1 beta secretion). activity change, % at 57.5 µM. THP-1 LPS/ATP IL-1B secretion, AlphaLISA, 16 h; stronger effect = lower value. 360,000 compounds, 4.7% hits; in the data active = activity change below about -50%; inconclusive = mostly about -30% to -49%
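THP-1 cells pretreated 1 hr with compounds (up to 57.5 uM final), then stimulated with LPS (250 ng/mL final) plus ATP (1.25 mM final); secreted IL-1B measured by AlphaLISA after 16 hr, decreased signal indicating inhibition.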
ELG1 repair inh – ELG1-dependent DNA repair inhibition. HEK293T ELG1-luciferase reporter, luminescence, 16 h; DNA damage induced by 5-fluorouridine. Potency, µM (top dose mostly 46.1 µM), inactives show at the highest dose activity change, negative = inhibition, actives largely listed as inhibitors. 330,000 compounds, 2.3% hits. AID 504467; also: potency is read from the fitted curve at half-maximal effect; nearly all actives have a fitted effect of over 55% in size
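HEK293T cells expressing luciferase-tagged ELG1 (2,000/well) received 5-Fluorouridine plus compound or DMSO for 16 hr at 37 °C. Luciferase was read by ONE-Glo luminescence after 30 min at room temperature.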
RORg inh – blocks mouse ROR gamma transcriptional activity; P51450; Drosophila S2 Gal4-RORgamma UAS-luciferase reporter, 20 h; Potency, µM (series often up to 53.6 µM), without a hit: at the top dose activity change, negative = inhibition, hits mostly inhibitors; 310,000 compounds, 5.4% hits; also: potency is read from the fitted curve at half-maximal effect; nearly all actives have a fitted effect of over 60% in size
Target sequence (P51450 whole entry, looked up, the tested form may be a part): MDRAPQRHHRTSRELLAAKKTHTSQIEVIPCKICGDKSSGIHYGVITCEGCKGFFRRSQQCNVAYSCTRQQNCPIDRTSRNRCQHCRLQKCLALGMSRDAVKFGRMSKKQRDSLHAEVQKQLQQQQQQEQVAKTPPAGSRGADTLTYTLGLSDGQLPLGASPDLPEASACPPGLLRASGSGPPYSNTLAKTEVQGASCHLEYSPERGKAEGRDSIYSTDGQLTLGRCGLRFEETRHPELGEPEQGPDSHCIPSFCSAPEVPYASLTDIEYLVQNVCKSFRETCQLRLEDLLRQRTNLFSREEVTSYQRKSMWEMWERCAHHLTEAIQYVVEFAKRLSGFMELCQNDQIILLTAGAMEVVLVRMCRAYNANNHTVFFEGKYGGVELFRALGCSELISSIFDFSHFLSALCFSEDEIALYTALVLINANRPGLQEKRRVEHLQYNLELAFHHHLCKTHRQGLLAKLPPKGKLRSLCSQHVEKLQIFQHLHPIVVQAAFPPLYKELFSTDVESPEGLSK
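Luciferase reporter read in Schneider cells carrying Gal4-RORγ (mouse) and UAS-Photinus luciferase; cells given compound 1 h before 700 uM copper sulfate induction, then incubated 20 h at ambient temperature.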
* marks the source's active call; other numbers are inactive results; i = inactive; ? = inconclusive; nt = not tested or not shown; [ ] = remark or other dose. Shown are actives, neighbours in structure and some others; about 21% of the full set was active somewhere. Unless noted, calls follow the shape of the dose curve; as a rule, active = well fitted curve in the direction sought with a large enough effect; inconclusive = small, poorly fitted or top-dose-only effect, or another doubt; inactive = no such curve, though single readings can be large; an effect the other way counts as inactive or inconclusive. % is scaled to controls: 0 for no effect and ±100 for the full control effect.

SMILES	Gal4-VP16 FLuc	TDP1 cell CPT	TDP1 cell noCPT	IL1B secr inh	ELG1 repair inh	RORg inh
COc1ccc(C)cc1Nc1n[n+](-c2ccccc2)c(-c2ccc(SC)cc2)s1	1.9%	18.4µM*	14.6µM*	8.2	?	-12.7%
COc1ccc(NS(=O)(=O)c2cc3[nH]c(=O)c(=O)[nH]c3cc2C)cc1Cl	nt	2.4%	-13.0%	nt	nt	nt
COc1ccc(OC)c(C(=O)N2CCC(C(=O)c3ccc(F)cc3)CC2)c1	6.0%	?	?	-9.0	?	?
COc1c(O)cc(O)c2c(=O)cc(-c3ccccc3)oc12	nt	?	?	?	11.9%	nt
COc1ccc(C(=O)NC(=S)N2CCC(C)CC2)cc1	3.98µM*	?	?	-15.7	?	1.41µM*
O=C(CSc1nnc(-c2cccs2)n1-c1ccccc1)N1CCOCC1	-0.9%	-3.9%	-16.5%	-10.0	-4.1%	15.4%
O=C(O)c1ccc2nc(-c3ccco3)c(-c3ccco3)nc2c1	-6.8%	-9.9%	-23.9%	8.1	1.2%	-5.7%
C=CCn1c(SCC(=O)NC2CCCC2)nc2ccccc21	nt	?	?	28.3	nt	nt
O=C(Cn1ccccc1=S)c1ccc(Cl)c(Cl)c1	nt	-2.2%	-20.7%	-81.2*	nt	nt
CCOC(=O)/C(C#N)=C/c1cn(CCOc2ccccc2)c2ccccc12	-0.7%	5.6%	-16.2%	16.7	?	-6.7%
O=c1c2c3c(sc2n(CCN2CCCCC2)c(=O)n1Cc1ccco1)CCCCC3	0.1%	12.6µM*	17.8µM*	-20.2	1.0%	-2.9%
CC(=O)Nc1ccc(Oc2ccccc2)cc1	14.9%	2.2%	2.2%	20.0	22.2%	-2.0%
Cc1cccc(NC(=O)c2cccc(C(=O)Nc3cccc(C)c3)n2)c1	nt	-19.2%	-21.3%	37.3	nt	nt
Cn1c(=O)n(C)c2cc(N3CCCCC3)c(NC(=O)c3cccc(Cl)c3)cc21	-11.8%	?	-25.5%	35.6	-0.9%	-1.0%
COc1cc(OC)nc(Nc2nc(C(N)Cc3ccccc3)cs2)n1 (stereo unspecified)	nt	?	18.4µM*	0.0	nt	nt
COc1cccc(NC(=O)Nc2ccncc2)c1	-19.9%	-22.8%	-22.6%	29.8	9.7%	12.8%
CC1=C(C(=O)OCc2ccccc2)C(/C=C/c2ccccc2)NC(=S)N1 (stereo unspecified)	5.62µM*	16.4µM*	29.1µM*	?	?	?
CN(CC(=O)Nc1ccccc1C(F)(F)F)C(=O)CCc1nc2ccccc2c(=O)[nH]1	nt	-5.6%	-1.3%	7.3	11.2%	nt
C[C@@H]1CCCCO[C@@H](CN(C)Cc2ccccc2)[C@@H](C)CN([C@H](C)CO)C(=O)c2cc(NC(=O)Nc3cccc4ccccc34)ccc2O1	nt	-12.3%	20.6µM*	19.8	nt	nt
Cc1ccc(S(=O)(=O)N2CCOCC2)cc1C(=O)OCC(=O)NC1CCCC(C)C1C (stereo unspecified)	nt	14.6µM*	4.61µM*	19.8	?	nt
CC1(C)CC(=O)C(C(=O)/C=C/NCCc2ccccc2)C(=O)C1	12.5%	-25.3%	?	28.8	?	-4.5%
COc1ccc(CC(=O)NCCS(=O)(=O)N2CCN(c3ccc(F)cc3)CC2)cc1OC	-13.9%	?	?	39.7	-17.3%	?
Cc1cc(C(=O)O)cc(S(=O)(=O)Nc2c(C)nn(C)c2C)c1C	nt	13.0%	-13.1%	10.8	-2.0%	nt
Cc1ccsc1C(=O)C1CCCN(Cc2cccn2-c2ccc(Cl)cn2)C1 (stereo unspecified)	-8.6%	23.1µM*	25.9µM*	-76.4*	-8.9%	9.5%
COc1cccc(CN(C)C(=O)C2CSC3(C)CCC(=O)N23)c1OC (stereo unspecified)	nt	-14.2%	-10.1%	2.9	14.1%	nt
SMILES	Gal4-VP16 FLuc	TDP1 cell CPT	TDP1 cell noCPT	IL1B secr inh	ELG1 repair inh	RORg inh
Cc1cc(-c2nn(-c3ccccc3F)cc2CNCCc2cnccn2)c(C)s1	-3.7%	?	-28.3%	-62.5*	4.3%	-15.1%
O=C(c1cc(C2CCCCN2S(=O)(=O)c2ccc(F)cc2F)on1)N1CCOCC1 (stereo unspecified)	nt	-0.6%	-17.4%	30.1	nt	nt
CCC(C)C(NC(=O)C1CCC(C)CC1)C(=O)Nc1cc(OC)ccc1OC (stereo unspecified)	-7.7%	?	18.4µM*	1.1	10.2%	-13.1%
C/C(=C\C(=O)c1ccc(Br)cc1)NNC(=O)c1ccccc1	nt	?	18.4µM*	45.9	nt	nt
CCOc1ccc(N2CC(NC(=O)C3CCCC3)CC2=O)cc1 (stereo unspecified)	nt	0.5%	2.4%	nt	nt	nt
O=C(COC(=O)CCC1CCCC1)Nc1cccc(S(=O)(=O)N2CCOCC2)c1	nt	-20.4%	-27.5%	-87.4*	?	nt
CC(C)NC(=O)Nc1ccc2c(c1)C(=O)N([C@H](C)CO)C[C@H](C)[C@@H](CN(C)C(=O)NC(C)C)O2	nt	-1.3%	0.2%	8.8	nt	nt
CCn1c(=N)n(CC(=O)c2ccc(Cl)c(Cl)c2)c2ccccc21	4.0%	25.9µM*	20.6µM*	-72.9*	?	-44.8%
Nc1ncc([N+](=O)[O-])c(Oc2ccccc2F)n1	-1.4%	-8.8%	-7.2%	6.1	2.2%	-14.7%
O=C1N[C@H]2CC=C[C@H]2Nc2ccccc21	nt	13µM*	16.4µM*	-14.7	?	nt
NC(=S)NNc1cc(Cl)cc(Cl)c1	3.98µM*	13µM*	?	-3.3	-19.6%	2.24µM*
CCOC(=O)c1cnc(Nc2nc3ccccc3o2)nc1CN1CCN(C)CC1	-1.5%	18.4µM*	13µM*	89.1	?	?
CC(C)n1nnnc1SCC(=O)N1CCN(Cc2ccc3c(c2)OCCO3)CC1	nt	-1.6%	-8.9%	13.3	-15.4%	nt
CC(CCc1ccco1)NC(=O)c1cc2c(-c3ccccc3F)nn(C)c2s1 (stereo unspecified)	-21.9%	?	?	-23.9	16.4µM*	?
CCOC(=O)C1(C(=O)OCC)CCN(S(=O)(=O)c2ccccc2)CC1	nt	-1.8%	5.1%	-12.5	nt	nt
Cc1ccc2c(c1)N(CC(=O)NCCCc1ccccc1)C(=O)c1cccnc1O2	0.3%	?	?	-17.9	?	19.0%
CCC(Oc1ccccc1)C(=O)Nc1cc(-c2ccccc2OC)nn1-c1ccccc1 (stereo unspecified)	nt	?	23.1µM*	nt	nt	nt
CC(C)CCN(C(=S)Nc1cccc(F)c1)C(C)c1cccs1 (stereo unspecified)	?	?	0.8%	-2.4	?	20µM*
